From PubChem BioAssay
A selection: hits, their analogues and other compounds. The true share with any hit is near 3.5%.
TROY signal inh = TROY signaling inhibition. inhibition, % at 10 µM. hit rate 0.98% among 360,000. Q293 LMP1-TROYcd NF-kB luciferase reporter, 4 h;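 active = compounds whose plate-normalised and pattern-corrected inhibition of the luciferase reporter signal at the single screening dose is 50% or more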
TWEAK Fn14 block = blocks TWEAK-Fn14 interaction in a reporter cell assay; TWEAK-stimulated Fn14 reporter cells, luciferase luminescence, 8 h; inhibition, % at 10 µM; hit rate 2% among 360,000; AID 1159606; in the data active = inhibition above about 50%
PPC-1+TRAIL kill = PPC-1 cancer cell killing with TRAIL present; cell killing (% activity), % at 4 µM or 5 µM; PPC-1 cells + TRAIL, ATPLite viability luminescence; hit rate 0.41% among 220,000;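 active = cell killing above 50% in the first pass at 4 µM, then a duplicate retest at 5 µM averaging 50% or more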;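 also: plate controls were cells with TRAIL plus DMSO for no effect and medium-only wells lacking cells for full effect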
HSP90 inh = HSP90 refolding inhibition in rabbit reticulocyte lysate. luciferase refolding luminescence, 3 h. inhibition, % at 5.6 µM. hit rate 0.91% among 290,000;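 active = inhibition above the screen-wide mean plus 3 SD, computed separately per campaign, cut at about 16% in these data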;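 also: 0% = DMSO wells and 100% = 60 µM geldanamycin wells; inhibitors lower the luminescence because luciferase stays unfolded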
Platelet DG rel = platelet dense granule release activity; human platelet-rich plasma, SFLLRN dense granule ATP release, luminescence; inhibition, %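 (compounds screened at 7.5 µM in platelet-rich plasma)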; hit rate 0.22% among 300,000; AID 1663;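 active = mean replicate score, as percent of positive control, at or above 50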
TRAIL sens C8 = caspase-8 TRAIL sensitization | inhibition (viability loss, TRAIL sensitization), % at 10 µM | NB7+C8 cells + TRAIL, ATPlite viability luminescence | hit rate 1% among 360,000 | AID 624354;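 active = compounds causing at least 50% loss of cell viability in the single-dose screen, relative to plate controls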
* hit, by the source's call; · = not tested or not shown.

SMILES | TROY signal inh | TWEAK Fn14 block | PPC-1+TRAIL kill | HSP90 inh | Platelet DG rel | TRAIL sens C8
O=[N+]([O-])c1cc(S(=O)(=O)Oc2ccccc2)ccc1Cl | 5 | 38 | · | · | · | 58*
CC(Sc1nnc(-c2ccncc2)n1C)C(=O)Nc1ccc(N2CCOCC2)cc1 (stereo not given) | 9 | -3 | · | · | · | 12
CCS(=O)(=O)c1ncc(Cl)c(C(=O)Nc2ccc(S(=O)(=O)N3CCCC(C)C3)cc2)n1 (stereo not given) | 85* | 96* | · | 1 | -11 | 96*
Cc1ccc(N/C=C(\C2OC(=O)c3ccccc32)[N+](=O)[O-])c(C)c1 (stereo not given) | 7 | 44 | 30 | 3 | -3 | -5
CCC(C)(C)NC(=O)CN(C(=O)c1snc(C(N)=O)c1N)c1ccc2c(c1)OCCO2 | -9 | 31 | 8 | -2 | -4 | 0
Cc1ccc(S(=O)(=O)N(C(=O)c2ccncc2)c2ccc(OC(=O)c3ccncc3)cc2)c(C)c1 | 48 | 50* | 8 | -3 | -24 | -3
Cc1ccc(N(C)S(=O)(=O)c2cc(-c3cnc(C4CC4)o3)ccc2C)cc1 | 56* | 78* | · | 0 | 1 | 30
COc1cccc(N2C(=NC(=O)C3CCCCC3)SC3CS(=O)(=O)CC32)c1 (stereo not given) | -7 | -9 | · | -5 | -28 | -25
Cc1ccccc1C(=O)Nc1ccnn1C1CCN(Cc2cnn(C(C)C)c2)CC1 | -6 | -4 | · | 5 | -1 | -6
Cc1ccc(N2C(=O)CC(NNc3nc4ccccc4s3)C2=O)cc1 (stereo not given) | 0 | -3 | 9 | 2 | 14 | 1
COc1ccccc1NC(=O)CSc1ccc(-c2ccc(-n3ccnc3)cc2)nn1 | 7 | 0 | · | · | -17 | 51*
COc1ccc(Cl)cc1-c1noc([C@@H]2O[C@H](CO)[C@H](O)[C@H](O)[C@H]2O)n1 | 3 | 11 | · | · | · | -7
N#Cc1cc2c(nc1SC1CC(=O)N(c3ccccc3)C1=O)CCC2 (stereo not given) | 83* | 100* | -6 | 3 | · | 26
O=C(Nc1ccc(Br)cc1)c1cccc(S(=O)(=O)Nc2cnc3ccccc3c2)c1 | 43 | 51* | 2 | -1 | 0 | 20
O=C(CCl)N1CCN(S(=O)(=O)c2ccc3c(c2)CCC3)CC1 | 9 | 11 | · | · | · | 91*
COc1ccc(-c2nnc(N(C)C(=O)c3ccno3)s2)cc1 | · | 50* | 3 | 4 | 2 | 29
Cc1ccccc1NC(=S)c1ccc2ccccc2n1 | -56 | -2 | · | -5 | 54* | -7
CC(C)(C)Nc1ncnc2sc(-c3ccccc3)cc12 | 50 | 71* | · | 0 | 7 | 1
CC(NC(=O)COC(=O)Cc1cccs1)c1ccc(F)cc1 (stereo not given) | -10 | 10 | · | · | · | 0
Cc1noc(C)c1C(=O)OCC(=O)Nc1ccc(N2CCOCC2)cc1 | -8 | 13 | · | · | · | -10
C=CCn1c(SCC(=O)N2CCN(CCO)CC2)nc2sc3c(c2c1=O)CCC3 | 6 | 4 | · | -2 | 11 | 11
O=C(O)c1cc(S(=O)(=O)Nc2ccc3c(c2)OCCO3)c(Cl)cc1Cl | 83* | 91* | 4 | 3 | 3 | -7
NC1=NC(=O)S/C1=C\c1ccc(F)cc1 | 15 | -27 | 6 | -1 | 6 | -7
CCCCCCN(C(=O)CCl)c1ccccc1 | -5 | 32 | 22 | 4 | 0 | 96*
Cc1cnc(C)c(N2CCN(Cc3nc(-c4ccccc4)no3)CC2)n1 | 14 | -15 | 16 | 2 | 50* | -2
SMILES | TROY signal inh | TWEAK Fn14 block | PPC-1+TRAIL kill | HSP90 inh | Platelet DG rel | TRAIL sens C8
COc1ccc(OCCCN(C)Cc2ccccc2)cc1 | 0 | 76* | · | -7 | 6 | 4
Cc1ccc(-c2ccc(OCC(=O)N3CCOCC3)cc2)cc1 | -21 | -5 | 26 | 3 | -2 | -2
O=C(/C=C/c1ccc(Cl)cc1)N1CCN(c2ccc([N+](=O)[O-])c(N3CCOCC3)c2)CC1 | 56* | 64* | 12 | 2 | 12 | 26
CCC(NC(=O)Cc1c(C)c2cc3c(cc2oc1=O)OC(C)(C)CC3)C(=O)O (stereo not given) | -56 | -12 | · | -3 | 2 | 0
CC(=O)NC(NC(=S)Nc1ccc(S(N)(=O)=O)cc1)C(Cl)(Cl)Cl (stereo not given) | 5 | -13 | 21 | 6 | 0 | 13
CCOc1ccc2nc(COC(=O)c3cccc([N+](=O)[O-])c3)c(C(C)=O)[n+]([O-])c2c1 | 12 | -16 | 21 | 3 | 12 | -12
